This passage reports outcome and AC50 results from PubChem BioAssay (EPA / NIEHS).

Activity calls are given as the source filed them. How the source made its calls: active means hit-call score of the fitted dose curve at least 0.9, where 1 is the maximum; inactive means score below 0.9.

The nature of assay [1]: ATG_CRE_CIS: Attagene CIS-FACTORIAL HepG2 Assay for human cAMP Responsive Element (CRE) binding protein 3 (AID 2282926). Conditions: HepG2 CRE cis-reporter, Attagene multiplexed mRNA; actives raise or lower the signal. Summed up:
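Liver-derived HepG2, transfected with a CRE-containing reporter panel, exposed 24 h; transcript levels sized and quantified by capillary electrophoresis of labelled amplicons; signal changes either way referenced to vehicle.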

The target in assay [2] is CCAAT/enhancer-binding protein beta (Homo sapiens) (UniProt P17676). Nature of the assay: ATG_C_EBP_CIS: Attagene CIS-FACTORIAL HepG2 Assay for human CCAAT/Enhancer Binding Protein (C/EBP) beta (AID 2282927). Conditions: HepG2 Attagene cis-factorial transcription factor reporter; actives raise or lower the signal. In outline:
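Following a 24 h incubation with test chemical, transfected HepG2 cells yielded RNA whose reporter transcripts were quantified by RT-PCR and fluorescent capillary electrophoresis, with DMSO serving as baseline for bidirectional fitting.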

Assay [3] has as its target Aryl hydrocarbon receptor (Homo sapiens) (UniProt P35869). Nature of the assay: ATG_Ahr_CIS: Attagene CIS-FACTORIAL HepG2 Assay for human Aryl Hydrocarbon Receptor (Ahr) (AID 2282930). The note with it: HepG2 AhR cis-factorial reporter transcription; actives raise or lower the signal. Summed up:
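Values derive from bidirectional fitting against DMSO negative control. Underlying signal: cis-element reporter mRNA in transiently transfected HepG2, harvested 24 h post-dose and measured by RT-PCR plus capillary electrophoresis.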

Assay [4] in a line: ATG_BRE_CIS: Attagene CIS-FACTORIAL HepG2 Assay for human Bone Morphogenetic Protein (BMP) Response Element (BRE) (AID 2282933). Conditions: HepG2 BMP response element reporter, Attagene transcription factor profiling; actives raise or lower the signal. In outline: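 HepG2 cells transiently transfected with CIS reporter units (endogenous TF activity, BMP response element), dosed 24 h. Reporter mRNA quantified by RT-PCR, fluorescent labelling and capillary electrophoresis; bidirectional fit vs DMSO baseline.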

The nature of assay [5]: ATG_M_19_CIS: Attagene CIS-FACTORIAL HepG2 Assay for M19 Transcription Factor (Internal Marker) (AID 2282939). The note with it: HepG2 Attagene CIS-FACTORIAL M19 internal marker reporter; actives raise or lower the signal. Summed up:
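HepG2 cells transiently transfected with cis-regulated multiplexed reporter units, dosed 24 h. Reporter mRNA quantified by RT-PCR and capillary electrophoresis; internal background marker fitted bidirectionally versus DMSO.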

Assay [6] is described as follows: ATG_GLI_CIS: Attagene CIS-FACTORIAL HepG2 Assay for human Zinc Finger Protein GLI1 (AID 2282945). Conditions: HepG2, Attagene cis-factorial reporter mRNA, GLI element; actives raise or lower the signal. In outline: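 HepG2 cells transiently transfected with cis-promoter multiplexed reporter units report endogenous transcription factor activity. After 24 h chemical exposure, reporter mRNA was quantified by RT-PCR, 6-FAM labelling, HpaI digestion and capillary electrophoresis, with bidirectional fitting against DMSO.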

Assay [7] in a line: ATG_M_06_CIS: Attagene CIS-FACTORIAL HepG2 Assay for M06 Transcription Factor (Internal Marker) (AID 2282950). Conditions: HepG2 Attagene CIS-FACTORIAL M06 internal marker reporter; actives raise or lower the signal. Summed up: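 Internal background marker within multiplexed cis-reporter HepG2 system. Cells transiently transfected, dosed 24 h; reporter mRNA measured by RT-PCR, HpaI digestion and capillary electrophoresis. Bidirectional fit relative to DMSO.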

For assay [8], the target named is Hypoxia-inducible factor 1-alpha (Homo sapiens) (UniProt Q16665). Nature of the assay: ATG_HIF1a_CIS: Attagene CIS-FACTORIAL HepG2 Assay for human Hypoxia Inducible Factor 1 (HIF1A) (AID 2282951). The note with it: HepG2 Attagene cis-factorial HIF1a reporter transcription; actives raise or lower the signal. In outline:
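Endogenous-TF cis reporter readout, human HepG2 cells, 24 h incubation; mRNA detected via RT-PCR and capillary electrophoresis fluorescence; DMSO-normalised bidirectional fitting.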

Assay [9] concerns the target Hepatocyte nuclear factor 6 (Homo sapiens) (UniProt Q9UBC0). Nature of the assay: ATG_HNF6_CIS: Attagene CIS-FACTORIAL HepG2 Assay for human Hepatocyte Nuclear Factor 6 (HNF6) (AID 2282952). Conditions: HepG2 Attagene cis-factorial HNF6 reporter transcription; actives raise or lower the signal. Summed up:
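Twenty-four-hour chemical treatment of reporter-transfected HepG2 cells precedes RNA isolation, DNase-treated reverse transcription and PCR of reporter sequences. Labelled fragments are sized by capillary electrophoresis and fitted bidirectionally versus DMSO.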

Assay [10] deals with Heat shock factor protein 1 (Homo sapiens) (UniProt Q00613). The assay can be described thus: ATG_HSE_CIS: Attagene CIS-FACTORIAL HepG2 Assay for human Heat Shock Transcription Factor 1 (HSE) (AID 2282953). Conditions: HepG2 HSE cis-reporter, Attagene RNA transcription; actives raise or lower the signal. In outline: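 HepG2 cells transfected with cis-promoter reporter units sensing endogenous transcription factor activity; reporter mRNA quantified 24 h post-dose by RT-PCR and capillary electrophoresis of 6-FAM-labelled products. Bidirectional fitting against DMSO.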

Assay [11] can be described thus: ATG_TA_CIS: Attagene CIS-FACTORIAL HepG2 Assay for human TA Basal Promoter (AID 2282964). The note with it: HepG2 Attagene CIS-factorial TA basal promoter reporter; actives raise or lower the signal. Summed up:
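HepG2 cells transiently transfected with multiple reporter units under cis promoter elements, reporting endogenous transcription factor activity; this endpoint tracks the TA basal promoter as background control. Reporter mRNA after 24 h dosing measured by RT-PCR/capillary electrophoresis; bidirectional fits versus DMSO.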

A short description of assay [12]: ATG_VDRE_CIS: Attagene CIS-FACTORIAL HepG2 Assay for human Vitamin D Receptor Element (VDRE) (AID 2282968). The note with it: HepG2 VDRE cis-reporter transcription, actives raise or lower the signal. In outline: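 Steps: transfect HepG2 with multiple reporter transcription units; dose chemicals 24 h; isolate RNA; RT-PCR; label with 6-FAM primer extension; HpaI digest; capillary electrophoresis. Curves fitted both directions against DMSO.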

Assay [13] has as its target X-box-binding protein 1 (Homo sapiens) (UniProt P17861). Nature of the assay: ATG_Xbp1_CIS: Attagene CIS-FACTORIAL HepG2 Assay for human X-box Binding Protein 1 (XBP1) (AID 2282972). The note with it: HepG2 XBP1 cis-element reporter, Attagene multiplex; actives raise or lower the signal. In outline: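 Changes in reporter transcript abundance, read by RT-PCR and capillary electrophoresis, reflect endogenous transcription factor activity. Transfected HepG2 cells received compound for 24 hours; DMSO defined baseline for bidirectional analysis.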

The target in assay [14] is Nuclear respiratory factor 1 (Homo sapiens) (UniProt Q16656). Nature of the assay: ATG_NRF1_CIS: Attagene CIS-FACTORIAL HepG2 Assay for human Nuclear Respiratory Factor 1 (NRF1) Orphan Gene (AID 2282987). The note with it: HepG2 NRF1 cis-element reporter, Attagene multiplex; actives raise or lower the signal. Summed up: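 Endogenous factor activity was captured via cis-element-driven reporter transcripts in HepG2 cells. Following 24 h chemical treatment, transcripts were quantified by RT-PCR and capillary electrophoresis.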

Assay [15] addresses Myc proto-oncogene protein (Homo sapiens) (UniProt P01106). The assay can be described thus: ATG_Myc_CIS: Attagene CIS-FACTORIAL HepG2 Assay for human Myelocytomatosis (Myc) Proto-Oncogene Transcription Factor (AID 2282990). Conditions: HepG2, Attagene cis-reporter transcription factor activity; actives raise or lower the signal. Summed up: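 Multiplexed cis-reporter transcription in HepG2 cells after 24 h chemical treatment. Reporter mRNA measured by RT-PCR and capillary electrophoresis fluorescence; activity fitted bidirectionally against DMSO control.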

Assay [16] is described as follows: ATG_NRF2_ARE_CIS: Attagene CIS-FACTORIAL HepG2 Assay for human Nuclear Factor Erythroid 2 Related Factor 2 (NFR2) response to Antioxidant Response Elements (ARE) (AID 2282992). Conditions: HepG2 Attagene ARE/NRF2 reporter, transcription factor activity; actives raise or lower the signal. Summed up: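 Using transiently transfected HepG2 cells exposed for 24 h, reporter mRNA levels were determined by RT-PCR with fluorescent primer extension and capillary electrophoresis, analysed for gain or loss of signal against DMSO.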

Assay [17] can be described thus: ATG_Oct_MLP_CIS: Attagene CIS-FACTORIAL HepG2 Assay for human Octamer-Binding Transcription Factor (Oct) (AID 2282993). Conditions: HepG2 Attagene cis-factorial Oct reporter, mRNA; actives raise or lower the signal. Summed up:
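HepG2 cells transiently transfected with cis-element-driven reporter transcription units (endogenous TF activity); 24 h compound exposure. Reporter mRNA quantified by RT-PCR, 6-FAM labelling, HpaI digestion and capillary electrophoresis; bidirectional fit versus DMSO baseline.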

Assay [18] addresses Cellular tumor antigen p53 (Homo sapiens) (UniProt P04637). The assay can be described thus: ATG_p53_CIS: Attagene CIS-FACTORIAL HepG2 Assay for human p53 Transcription Factor (AID 2282994). Conditions: HepG2 p53 cis-element reporter, Attagene mRNA; actives raise or lower the signal. Summed up:
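In HepG2 cells, reporter transcription units under cis-regulatory promoters were transiently introduced. Following 24 h treatment, RNA was processed to labelled, digested cDNA fragments read by capillary electrophoresis; fitting was bidirectional versus DMSO.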

Assay [19] can be described thus: ATG_E_Box_CIS: Attagene CIS-FACTORIAL HepG2 Assay for human Enhancer Box (E-box) (AID 2282936). Conditions: HepG2 E-box cis-reporter transcription, actives raise or lower the signal. In outline:
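Endogenous transcription factor activity was sensed in human HepG2 liver cells through transfected cis-promoter reporter units. After 24 h of dosing, total RNA was reverse-transcribed and reporter cDNA resolved by capillary electrophoresis.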

The nature of assay [20]: ATG_AP_1_CIS: Attagene CIS-FACTORIAL HepG2 Assay for human Activator Protein 1 (AP-1) (AID 2282931). The note with it: HepG2 Attagene cis-factorial AP-1 reporter mRNA; actives raise or lower the signal. In outline: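 After 24 h incubation with test chemical, RNA from transfected HepG2 cells was reverse-transcribed, amplified, fluorescently labelled and digested before capillary electrophoresis. Reporters were driven by cis-regulatory promoters; activity fitted bidirectionally versus DMSO.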

One may read the AC50 as the concentration at which the activity in the assay is half-maximal.

Chain of Myc proto-oncogene protein (Homo sapiens) (P01106 whole entry, looked up): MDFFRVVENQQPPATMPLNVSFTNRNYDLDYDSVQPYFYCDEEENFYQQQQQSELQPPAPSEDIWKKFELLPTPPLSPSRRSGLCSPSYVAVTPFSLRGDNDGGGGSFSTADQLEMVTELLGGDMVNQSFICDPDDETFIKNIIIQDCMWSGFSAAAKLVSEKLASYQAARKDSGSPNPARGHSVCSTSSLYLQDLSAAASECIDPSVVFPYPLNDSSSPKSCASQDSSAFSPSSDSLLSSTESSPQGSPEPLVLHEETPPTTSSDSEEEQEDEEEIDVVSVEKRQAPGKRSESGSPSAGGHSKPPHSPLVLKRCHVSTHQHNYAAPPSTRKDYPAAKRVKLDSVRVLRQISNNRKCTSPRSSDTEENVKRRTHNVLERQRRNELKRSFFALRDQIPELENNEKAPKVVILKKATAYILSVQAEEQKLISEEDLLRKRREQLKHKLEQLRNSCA
Chain of Heat shock factor protein 1 (Homo sapiens) (Q00613 whole entry, looked up): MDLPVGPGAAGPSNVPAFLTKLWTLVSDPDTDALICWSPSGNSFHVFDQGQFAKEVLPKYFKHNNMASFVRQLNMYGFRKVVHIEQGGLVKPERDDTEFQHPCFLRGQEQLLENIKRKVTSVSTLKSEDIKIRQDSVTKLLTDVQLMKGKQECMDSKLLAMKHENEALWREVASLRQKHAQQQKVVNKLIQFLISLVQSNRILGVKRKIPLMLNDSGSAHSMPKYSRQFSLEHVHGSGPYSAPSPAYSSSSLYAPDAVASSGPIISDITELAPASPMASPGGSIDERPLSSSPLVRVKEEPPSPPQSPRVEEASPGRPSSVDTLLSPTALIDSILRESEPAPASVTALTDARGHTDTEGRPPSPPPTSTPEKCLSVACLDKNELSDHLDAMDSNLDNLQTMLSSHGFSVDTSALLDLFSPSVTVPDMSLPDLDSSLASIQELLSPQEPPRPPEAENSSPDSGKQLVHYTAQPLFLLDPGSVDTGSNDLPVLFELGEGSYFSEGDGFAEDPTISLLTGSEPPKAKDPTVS
Chain of X-box-binding protein 1 (Homo sapiens) (P17861 whole entry, looked up): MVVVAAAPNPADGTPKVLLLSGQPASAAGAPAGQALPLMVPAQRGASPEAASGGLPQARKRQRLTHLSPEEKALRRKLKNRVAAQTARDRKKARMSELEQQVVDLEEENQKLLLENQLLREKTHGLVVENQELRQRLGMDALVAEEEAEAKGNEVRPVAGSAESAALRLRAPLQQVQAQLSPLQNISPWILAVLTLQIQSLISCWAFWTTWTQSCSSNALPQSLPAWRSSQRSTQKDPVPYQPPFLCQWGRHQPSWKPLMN
Chain of Cellular tumor antigen p53 (Homo sapiens) (P04637 whole entry, looked up, the tested form may be a part): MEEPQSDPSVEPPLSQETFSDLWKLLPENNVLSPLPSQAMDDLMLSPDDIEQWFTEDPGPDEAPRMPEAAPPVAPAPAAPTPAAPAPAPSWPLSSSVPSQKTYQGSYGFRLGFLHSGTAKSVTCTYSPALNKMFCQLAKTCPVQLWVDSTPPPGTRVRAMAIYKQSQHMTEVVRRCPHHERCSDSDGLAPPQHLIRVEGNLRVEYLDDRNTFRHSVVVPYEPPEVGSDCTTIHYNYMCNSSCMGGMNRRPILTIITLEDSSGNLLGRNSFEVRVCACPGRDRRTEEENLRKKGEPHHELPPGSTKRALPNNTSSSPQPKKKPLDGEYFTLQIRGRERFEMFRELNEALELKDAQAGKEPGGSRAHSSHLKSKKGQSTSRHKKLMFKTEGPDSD
Chain of Hepatocyte nuclear factor 6 (Homo sapiens) (Q9UBC0 whole entry, looked up, the tested form may be a part): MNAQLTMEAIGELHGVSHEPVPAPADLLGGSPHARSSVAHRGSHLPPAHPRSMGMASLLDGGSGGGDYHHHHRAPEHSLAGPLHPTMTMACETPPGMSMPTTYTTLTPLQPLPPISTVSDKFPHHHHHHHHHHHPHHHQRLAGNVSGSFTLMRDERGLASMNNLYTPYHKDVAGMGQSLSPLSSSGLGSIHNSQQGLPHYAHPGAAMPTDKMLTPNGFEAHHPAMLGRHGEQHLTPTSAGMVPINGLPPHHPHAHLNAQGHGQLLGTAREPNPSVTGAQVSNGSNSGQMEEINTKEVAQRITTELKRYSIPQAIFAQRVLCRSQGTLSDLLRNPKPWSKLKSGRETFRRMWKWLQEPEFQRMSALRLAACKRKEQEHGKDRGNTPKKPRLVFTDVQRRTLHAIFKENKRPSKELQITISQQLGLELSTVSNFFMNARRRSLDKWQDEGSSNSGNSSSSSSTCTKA
Chain of Hypoxia-inducible factor 1-alpha (Homo sapiens) (Q16665 whole entry, looked up): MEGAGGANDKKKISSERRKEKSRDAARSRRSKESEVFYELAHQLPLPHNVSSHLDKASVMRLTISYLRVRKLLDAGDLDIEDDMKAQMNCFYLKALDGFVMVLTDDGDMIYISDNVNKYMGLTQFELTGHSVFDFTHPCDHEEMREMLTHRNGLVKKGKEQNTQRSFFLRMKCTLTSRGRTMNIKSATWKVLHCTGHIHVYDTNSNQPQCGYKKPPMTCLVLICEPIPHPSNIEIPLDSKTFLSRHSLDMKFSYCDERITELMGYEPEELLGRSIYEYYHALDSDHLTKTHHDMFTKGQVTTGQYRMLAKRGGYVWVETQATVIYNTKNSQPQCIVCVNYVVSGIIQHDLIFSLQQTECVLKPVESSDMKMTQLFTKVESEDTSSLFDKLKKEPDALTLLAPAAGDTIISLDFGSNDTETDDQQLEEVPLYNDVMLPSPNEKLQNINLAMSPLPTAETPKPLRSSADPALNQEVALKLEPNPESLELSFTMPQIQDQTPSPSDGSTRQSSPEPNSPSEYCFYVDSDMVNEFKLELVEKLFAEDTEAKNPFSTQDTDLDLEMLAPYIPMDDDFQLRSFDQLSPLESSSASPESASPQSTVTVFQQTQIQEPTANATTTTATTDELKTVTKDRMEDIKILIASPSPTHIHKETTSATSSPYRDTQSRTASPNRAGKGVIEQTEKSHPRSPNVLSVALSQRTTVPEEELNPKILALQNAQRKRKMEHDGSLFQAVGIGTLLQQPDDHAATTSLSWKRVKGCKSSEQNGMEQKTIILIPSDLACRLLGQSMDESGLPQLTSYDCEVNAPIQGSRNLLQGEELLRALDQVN
Chain of Nuclear respiratory factor 1 (Homo sapiens) (Q16656 whole entry, looked up): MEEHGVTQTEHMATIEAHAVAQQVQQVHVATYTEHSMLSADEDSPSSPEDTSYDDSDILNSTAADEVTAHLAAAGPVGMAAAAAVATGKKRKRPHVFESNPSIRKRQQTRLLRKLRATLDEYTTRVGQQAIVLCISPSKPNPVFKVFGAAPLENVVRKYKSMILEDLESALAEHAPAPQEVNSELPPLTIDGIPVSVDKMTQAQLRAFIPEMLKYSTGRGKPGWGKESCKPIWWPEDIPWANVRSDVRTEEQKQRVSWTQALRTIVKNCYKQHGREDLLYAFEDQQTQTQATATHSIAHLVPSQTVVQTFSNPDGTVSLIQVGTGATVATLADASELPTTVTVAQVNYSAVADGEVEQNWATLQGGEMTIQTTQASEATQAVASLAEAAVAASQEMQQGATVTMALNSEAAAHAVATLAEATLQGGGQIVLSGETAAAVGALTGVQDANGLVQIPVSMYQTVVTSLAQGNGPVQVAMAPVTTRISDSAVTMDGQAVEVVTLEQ
Chain of Aryl hydrocarbon receptor (Homo sapiens) (P35869 whole entry, looked up): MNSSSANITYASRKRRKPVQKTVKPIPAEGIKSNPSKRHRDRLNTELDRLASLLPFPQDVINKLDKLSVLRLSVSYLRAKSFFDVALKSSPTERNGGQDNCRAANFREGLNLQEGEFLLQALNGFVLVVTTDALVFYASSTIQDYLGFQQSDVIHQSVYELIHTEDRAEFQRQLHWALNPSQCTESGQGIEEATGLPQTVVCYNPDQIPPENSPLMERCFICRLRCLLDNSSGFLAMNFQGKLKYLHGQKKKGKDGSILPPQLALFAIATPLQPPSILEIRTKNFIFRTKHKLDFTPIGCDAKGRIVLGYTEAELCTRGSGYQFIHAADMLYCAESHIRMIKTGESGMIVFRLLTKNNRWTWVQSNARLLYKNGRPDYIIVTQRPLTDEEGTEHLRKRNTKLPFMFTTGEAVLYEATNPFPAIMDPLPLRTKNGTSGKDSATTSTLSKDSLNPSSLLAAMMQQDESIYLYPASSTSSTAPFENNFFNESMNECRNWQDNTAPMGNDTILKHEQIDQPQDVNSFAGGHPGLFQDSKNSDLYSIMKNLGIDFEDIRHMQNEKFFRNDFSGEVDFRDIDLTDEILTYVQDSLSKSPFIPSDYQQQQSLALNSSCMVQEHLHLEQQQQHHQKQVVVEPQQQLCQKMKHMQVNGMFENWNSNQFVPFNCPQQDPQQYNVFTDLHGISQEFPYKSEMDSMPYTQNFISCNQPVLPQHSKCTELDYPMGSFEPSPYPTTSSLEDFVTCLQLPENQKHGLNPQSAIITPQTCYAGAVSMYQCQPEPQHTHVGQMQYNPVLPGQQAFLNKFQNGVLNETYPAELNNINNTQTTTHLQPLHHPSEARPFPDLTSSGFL
Chain of CCAAT/enhancer-binding protein beta (Homo sapiens) (P17676 whole entry, looked up): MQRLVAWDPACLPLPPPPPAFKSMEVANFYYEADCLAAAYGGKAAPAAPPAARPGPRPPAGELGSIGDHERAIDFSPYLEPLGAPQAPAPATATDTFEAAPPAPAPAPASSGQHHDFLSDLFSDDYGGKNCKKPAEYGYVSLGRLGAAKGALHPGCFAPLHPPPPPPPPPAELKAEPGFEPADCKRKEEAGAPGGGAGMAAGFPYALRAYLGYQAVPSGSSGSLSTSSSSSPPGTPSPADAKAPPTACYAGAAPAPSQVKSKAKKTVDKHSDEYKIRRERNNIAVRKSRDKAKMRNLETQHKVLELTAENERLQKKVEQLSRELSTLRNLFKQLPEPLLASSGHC

For the compound `CSc1nc(N=[N+]=[N-])nc(NC(C)C)n1`, the compound was called inactive in assay [1], in assay [2], in [3], in assay [4], in [5] and in assay [6]. In addition, the call in assay [7], in assay [8], in assay [9], in assay [10], in assay [11] and in [12] was inactive. Further, the result in assay [13], in assay [14], in assay [15], in [17] and in [18] was inactive. Also, the half-maximal activity concentration (AC50) in assay [16] is 100 µM (active).

`Nc1ccc(Cl)c(Cl)c1`: the call in assay [1], in [2], in [3], in [19], in assay [5] and in assay [6] was inactive. For the same compound, the outcome in [7], in assay [8], in assay [9], in [10], in assay [12] and in [13] was inactive. Further, the result in assay [14], in assay [15], in assay [16], in assay [17] and in [18] was inactive.

For the compound `CC(=O)C=Cc1ccccc1`, the compound was classed as inactive in assay [1], in [3], in [5], in assay [6], in [7] and in assay [8]. In addition, the outcome in [11], in assay [13], in assay [14] and in assay [15] was inactive. The AC50 in assay [2] was 100 µM (active); in assay [20], 133 µM (active); in assay [4] it was 74.5 µM (active); in assay [9], 179 µM (active); in assay [10], 152 µM (active); in [12], 100 µM (active). In addition, the AC50 was 56.5 µM (active) in assay [16] and 100 µM (active) in [17].

Turning to `N#CCNCC#N`, the call in [1], in assay [2], in [3], in assay [20], in [19] and in assay [6] was inactive. Moreover, the result in assay [7], in assay [8], in [9], in assay [10], in assay [12] and in assay [13] was inactive. The compound was called inactive in [15], in [16], in [17] and in assay [18].
